Results on 17 compounds are retold here after PubChem BioAssay (NCATS).

Common to all, as to test: Cytotoxic Profiling of Annotated Libraries Using Quantitative High-Throughput Screening (AID 1296008); further: nearly all actives have a fitted effect of over 60% in size
Holding throughout (conditions): Five cell lines viability, CellTiter-Glo ATP luminescence, 48-72 h; max response: active compounds read low
In general terms: Cellular ATP, detected with luciferase, serves as a proxy for viable cell number.

One test deals with CRL-7250. The method in brief: (§1)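 Compounds were pin-transferred onto cells and incubated 48 or 72 hr at 37 degree Celsius, 95% humidity. CellTiter-Glo was added, plates sat 10 min at room temperature, then ATP-coupled luminescence was imaged as the viability read-out.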
The next test relates to HEK293. In a few lines: as §1
For the next test, the system named is HaCat. In a few lines:
as §1

For the next test, the system named is KB-3-1. In a few lines:
as §1

For a further test, the system named is NIH3T3. In a few lines: as §1

Each structure is given as a SMILES string. Records with an inconclusive call do not appear. Values without a mark were called inactive. Activity calls are given as the source filed them. The call rests on the fitted dose curve; in most records, active means well fitted inhibition curve with a large enough effect; inconclusive means small, poorly fitted or top-dose-only effect; inactive means flat fitted curve, though single readings scatter. Where a SMILES comes first, the peptide text is derived from it. [ ]: non-standard residue; d: D form. ξ: configuration not given here. ξPhe(βξ-Me) = CC(c1ccccc1)C(N)C(=O)O; GABA = NCCCC(=O)O
On the % scale 0 is the no-effect control and ±100 the full control effect; potency means the concentration at half of the fitted maximal effect.

As for `CC(C)CNCc1ccc(-c2ccccc2S(=O)(=O)N2CCCC2)cc1`, the max response in the test with CRL-7250 is 1.47%; with HEK293 it was -19.2%; in the test on HaCat, -12.3%; with KB-3-1, -1.28%; in the test with NIH3T3, -1.63%.

As for `C[C@H]1CC[C@@]2(OC1)O[C@H]1CC3C4CC[C@H]5C[C@@H](O)[C@H](O)C[C@]5(C)C4=CC(=O)[C@]3(C)[C@H]1[C@@H]2C` (stereo not given in full), the max response was -0.885% in the test with CRL-7250; -6.34% in the test on HEK293; -0.134% with HaCat; 0.923% with KB-3-1; -10.8% with NIH3T3.

With `N#Cc1cnc2cnc(NCc3cccnc3)cc2c1Nc1ccc(F)c(Cl)c1`, the Potency in the test on CRL-7250 is 5.17 µM (active); in the test with HEK293, 3.66 µM (active); in the test on HaCat, 20.6 µM (active). Also, the max response with KB-3-1 is -15.8%; in the test on NIH3T3 it was -8.77%.

On to `CC1NC(=O)CCCNC(=O)C(Cc2c[nH]c3ccccc23)NC(=O)C(C)NC(=O)C(C(C)C)NC(=O)C(C(C)c2ccccc2)NC(=O)C(C(C)C)NC1=O` (stereo not drawn) (cyclo([GABA]AV[ξPhe(βξ-Me)]VAW); configuration not given here), for which the max response in the test with CRL-7250 was -8.98%; with HEK293, -4.9%; in the test on HaCat, -0.27%; with KB-3-1, -4.62%; in the test with NIH3T3, -4.21%.

Consider `CC(=O)O[C@]1(C(C)=O)CC[C@H]2[C@@H]3C[C@H](C)C4=CC(=O)C=C[C@]4(C)[C@@]3(F)[C@@H](O)C[C@@]21C`, for which the max response in the test on CRL-7250 is -19.1%; with HEK293, -1.51%; with HaCat, 3.64%; in the test on NIH3T3 it was 3.11%. The compound was classed as inactive in the test with KB-3-1.

With `CCOc1ccc2nc(SCCN3CCOCC3)[nH]c2c1`, the max response with CRL-7250 was -3.31%; in the test on HEK293, -19.2%; in the test on HaCat, 4.78%; in the test on KB-3-1 it was -9.7%; in the test on NIH3T3 it was 0.835%.

Regarding `CC(C)(C)CCN1C[C@@H]2C(CNC(=O)c3cc(Cl)cc(Cl)c3)[C@@H]2C1` (stereo not given in full), the max response is -6.01% in the test with CRL-7250; -15.4% in the test on HEK293; -17.8% in the test with HaCat; -5.02% with KB-3-1; -2.97% in the test with NIH3T3.

Turning to `CC1=C(COC2OC(CO)C(O)C(O)C2O)C(C(CO)C(=O)O)CC1` (stereo not given), the max response in the test with CRL-7250 is 2.58%; with HEK293, -0.67%; in the test on HaCat it was -4.43%; with KB-3-1, 9.18%; in the test with NIH3T3, -0.514%.

On to `CC/C=C\CCO[C@@H]1O[C@H](CO)[C@@H](O)[C@H](O)[C@H]1O`, for which the max response in the test on CRL-7250 is -3.17%; in the test with HEK293, 0.0515%; in the test with HaCat, -6.57%; with KB-3-1, 3.45%; with NIH3T3, -7.98%.

For the compound `C=C(C(=O)O)C1CCC2(C)CCC(O)C(=C)C2C1` (stereo not given), the max response with CRL-7250 is -9.49%; with HEK293, -0.847%; in the test on HaCat, -10.5%; with NIH3T3, -5.34%. The compound was called inactive in the test with KB-3-1.

In the case of `O=C(NCc1ccccn1)Nc1nnc(-c2ccco2)o1`, the max response is 0.451% in the test on CRL-7250; -0.62% in the test with HEK293; 1.95% with HaCat; 3.97% in the test on KB-3-1; 3.06% in the test on NIH3T3.

For the compound `CC1(C)CC[C@]2(C(=O)O[C@@H]3O[C@H](CO)[C@@H](O)[C@H](O)[C@H]3O)CC[C@]3(C)C(=CCC4[C@@]5(C)CC[C@H](O[C@@H]6O[C@H](C(=O)O)[C@@H](O)[C@H](O)[C@H]6O)[C@@](C)(CO)C5CC[C@]43C)C2C1` (stereo not given in full), the max response with CRL-7250 is 1.86%; in the test with HEK293, -6.82%; in the test with KB-3-1, -0.849%; in the test with NIH3T3, -2.22%. In addition, the result in the test on HaCat was inactive.

As for `COc1ccc(/C=C\C(=O)O)c(O[C@@H]2O[C@H](CO)[C@@H](O)[C@H](O)[C@H]2O)c1`, the compound was called inactive in the test on CRL-7250 and in the test with KB-3-1. In addition, the max response is -0.642% in the test on HEK293, -1.35% in the test with HaCat and 0.681% with NIH3T3.

As to `COc1cc(C(=O)OC[C@@]2(O)CO[C@@H](O[C@H]3[C@H](Oc4ccc(C(=O)O)cc4OC)O[C@H](CO)[C@@H](O)[C@@H]3O)[C@@H]2O)ccc1O`, the max response in the test on CRL-7250 is -0.15%; in the test with HEK293, -19.1%; in the test with HaCat, 1.78%; in the test with NIH3T3, 3.57%. In the test on KB-3-1, the result was inactive.

On to `COc1ccc(F)cc1-c1cc(NC(=O)[C@@H]2CCCNC2)ncc1Cl`, for which the Potency was 0.291 µM (active) in the test with CRL-7250; 0.259 µM (active) with HEK293; 1.16 µM (active) with HaCat; 0.231 µM (active) with KB-3-1; 1.03 µM (active) in the test with NIH3T3.

`COc1c2c(c(C)c3c1C(=O)OC3)OC1(C)CC(O)C34OC(OC)(OC3(C)C)C(O)CC4(C)C1C2` (stereo not given): the call in the test on CRL-7250 and with KB-3-1 was inactive. Further, the max response with HEK293 is -9.65%; with HaCat it was -21.2%; in the test on NIH3T3, -1.37%.

Regarding `C#CCN(Cc1cc2c(=O)[nH]c(C)nc2cc1Br)c1ccc(C(=O)NCc2cccnc2)cc1`, the Potency is 0.0517 µM (active) in the test on CRL-7250; 0.0046 µM (active) in the test with HEK293; 0.0411 µM (active) in the test on HaCat; 0.0052 µM (active) in the test on KB-3-1; 0.0092 µM (active) in the test with NIH3T3.
